Bioassay records deposited in PubChem BioAssay by National Center for Advancing Translational Sciences (NCATS).
Rows were chosen to be rich in hits. Some 19% of all compounds tested hit in one or more screens of this group.
TDP1 inh = TDP1 (human) enzyme inhibition. AID 485290. recombinant TDP1, AlphaScreen DNA substrate cleavage. Q9NUW8. 350,000 compounds, 0.28% hits. Potency, µM (doses to about 130 µM), inactives show at the highest dose activity change, negative = inhibition, most hits filed as inhibitors; note: nearly all actives have a fitted effect of over 40% in size
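Compounds were preincubated with Tdp1 (1 nM final) for 15 min at room temperature before substrate (15 nM final) started a 5 min reaction; beads (10 ug/ml final) were then added for 10 min before AlphaScreen detection.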
RORg inh = blocks mouse ROR gamma transcriptional activity. 310,000 compounds, 5.4% hits. AID 2551. Drosophila S2 Gal4-RORgamma UAS-luciferase reporter, 20 h. P51450. Potency, µM (series often up to 53.6 µM), for inactives: top-dose activity change, negative = inhibition, usual class: inhibitors; note: nearly all actives have a fitted effect of over 60% in size
Target sequence (P51450 whole entry, looked up, the tested form may be a part): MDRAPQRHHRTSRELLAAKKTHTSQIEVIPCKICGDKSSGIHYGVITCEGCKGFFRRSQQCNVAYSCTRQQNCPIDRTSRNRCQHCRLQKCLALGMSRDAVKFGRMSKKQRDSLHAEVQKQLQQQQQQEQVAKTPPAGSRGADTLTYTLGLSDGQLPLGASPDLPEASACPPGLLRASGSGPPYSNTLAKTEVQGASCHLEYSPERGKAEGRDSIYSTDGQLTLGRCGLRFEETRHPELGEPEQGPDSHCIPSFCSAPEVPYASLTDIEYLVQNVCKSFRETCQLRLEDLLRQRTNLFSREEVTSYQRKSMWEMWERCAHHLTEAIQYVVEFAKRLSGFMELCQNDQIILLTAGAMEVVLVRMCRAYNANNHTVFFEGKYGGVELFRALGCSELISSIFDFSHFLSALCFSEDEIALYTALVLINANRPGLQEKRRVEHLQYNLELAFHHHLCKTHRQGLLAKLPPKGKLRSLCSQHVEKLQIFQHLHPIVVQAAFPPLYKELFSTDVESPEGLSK
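Drosophila S2 cells stably expressing Gal4-DBD/mouse RORγ fusion under metallothionein promoter plus UAS-luciferase; compound 1 h, then 700 uM CuSO4 induction for 20 h at ambient temperature; inhibition read as reduced luminescence.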
DT40 TDP1 no CPT = qHTS for Inhibitors of human tyrosyl-DNA phosphodiesterase 1 (TDP1): qHTS in cells in absence of CPT. Potency, µM (highest dose often 46.2 µM), for inactives: at the top dose activity change, negative = growth inhibition, actives largely listed as inhibitors. AID 686978, 2013. DT40 Tdp1-/- hTDP1 cells, no CPT, ATP luminescence, 48 h. 420,000 compounds, 15% hits; note: nearly all actives have a fitted effect of over 55% in size
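Luminescent ATP content (CellTiter-Glo) served as the growth readout. Knockout chicken DT40 cells expressing human TDP1 were exposed to compounds without camptothecin for a minimum 48 hr at 37 °C.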
DT40 TDP1 CPT = DT40-hTDP1 cell growth loss with CPT. Potency, µM (top dose mostly 46.2 µM), for the others: at the top dose activity change, negative = growth inhibition, actives largely listed as inhibitors. AID 686979. chicken DT40 Tdp1-/-;hTDP1 cells + 20 nM CPT, ATP luminescence, 48 h. 420,000 compounds, 12% hits; note: nearly all actives have a fitted effect of over 55% in size
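Cell growth measured by CellTiter-Glo luminescence after a minimum 48 h, 37 C compound exposure with 20 nM CPT in Tdp1-knockout DT40 cells stably expressing hTDP1, seeded 400/well; qHTS titration format.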
VP16 counter = counter-screen for ROR gamma inhibitors: Gal4-VP16 reporter. Drosophila S2 Gal4-VP16 UAS-luciferase, luminescence, 20 h. 310,000 compounds, 3.5% hits. Potency, µM (highest dose often 53.6 µM), for inactives: at the highest dose activity, negative = inhibition, most hits filed as inhibitors;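 note: Gal4-VP16 expression switched on by copper sulfate through the metallothionein promoter; nearly all actives have a fitted effect of over 50% in size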
An asterisk follows results filed as active; u = inconclusive; x = not tested or not shown; ! = a repeat was not active; [ ] = another dose, or the depositor's remark. Calls come from the whole dose curve; as a rule, active = well fitted curve in the direction sought with a large enough effect; inconclusive = small, poorly fitted or top-dose-only effect, or another doubt; inactive = no such curve, though single readings can be large; an effect the other way counts as inactive or inconclusive. % is set by controls: 0 for no effect and ±100 for the full control effect; potency is the fitted concentration of half-maximal effect.

SMILES	TDP1 inh	RORg inh	DT40 TDP1 no CPT	DT40 TDP1 CPT	VP16 counter
O=C(CSc1nnc(CNC(=O)C23CC4CC(CC(C4)C2)C3)n1-c1ccccc1)Nc1ccccc1	2%	95%	u	u	17%
CC(=O)c1ccc(N2CCN(C(=O)c3ccco3)CC2)c(F)c1	-8%	-10%	u	u	u
CN(Cc1nc2ccccc2c(=O)[nH]1)C(=O)c1cccc(S(=O)(=O)N2CCCCCC2)c1	1%	x	-15%	u	x
CCOc1cc(/C=N\Nc2ncc(F)c(N3CCOCC3)n2)ccc1Oc1nc(Cl)ncc1F	11%	u	1.8µM*	5.2µM*	u
COc1ccc2sc(N(CCCN(C)C)C(=O)c3ccc(C(=O)c4ccccc4)cc3)nc2c1	2%	x	u	16µM*	x
O=C(COC(=O)CN1C(=O)c2ccccc2C1=O)Nc1ccccc1	0%	x	1%	-16%	x
O=C(Nc1ncc(S(=O)(=O)c2ccc([N+](=O)[O-])cc2)s1)c1ccc2ccccc2c1	0%	-35%	u	16µM*	u
Cc1nnc(SCC(=O)Nc2cccc(S(=O)(=O)N3CCCC3)c2)n1C1CC1	x	x	29µM*	-14%	x
O=C(O)CCCC(=O)Nc1ccc(C(=O)NCc2cccnc2)cc1	-3%	1%	-6%	-4%	9%
O=C(CCCc1nc(-c2ccccc2)no1)Nc1cc(C(F)(F)F)cc(C(F)(F)F)c1	1%	x	23µM*	u	x
COc1cc(NC(=O)c2ccc(Br)cc2)c(OC)cc1NC(=O)c1ccccc1	x	u	u	-19%	u
Cc1ccc(-n2ncc3c(NCCC4=CCCCC4)ncnc32)cc1C	8%	x	u	10µM*	x
C/C=C\C=C\C(=O)Nc1cccc(C2=NOC3(C2)C[C@@H](C(N)=O)N(C(=O)C(c2ccccc2)c2ccccc2)C3)c1 (some centres not stated)	2%	u	u	u	29%
CCN(CC(=O)Nc1ccccc1C(=O)OC)S(=O)(=O)c1ccc(OC)cc1	-2%	2%	u	u	10%
COc1cccc(NC(=O)c2cc(-c3ccncc3)nc3c(C)cc(C)cc23)c1	-3%	0%	23µM*	u	-16%
C1CCC(NC(=NC2C3CC4CC(C3)CC2C4)N2CCOCC2)CC1 (configuration not stated)	6%	x	23µM*	29µM*!	x
C=CCC[C@@H](Cc1ccc(F)cc1)C(=O)OC[C@H](C)NC(=O)[C@H](CC=C)CC(=O)N(CCO)Cc1ccccc1	-1%	x	u	18µM*	x
Cc1ccc(NN2C(=O)C=C(c3ccccc3)C2=O)cc1	3%	3.5µM*	7.3µM*	5.8µM*	5µM*
CC(C)(C)C(=O)Nc1ccnc(-c2cccnc2)n1	-3%	0%	x	x	-2%
CCOC(=O)c1cccc(Nc2cc(C)nc(C)n2)c1	3%	x	16µM*	u	x
O=C(Nc1ccncc1)c1ccc(C(=O)Nc2ccncc2)cc1	3%	-12%	-28%	-28%	4%
CCOC(=O)c1ccc(N2CN(CC)CNC2=S)cc1	-4%	-14%	u	u	22%
c1ccc(CNc2nc(NCCOc3ccccc3)c3sccc3n2)cc1	x	x	16µM*	23µM*	x
Cc1ccc(-c2cc(C(=O)NCc3cnn(C)c3C)c3ccccc3n2)cc1C	-2%	x	18µM*	u	x
Cc1cc(N2CCN(Cc3ccccc3)CC2)n2nc(C)c(-c3ccccc3)c2n1	1%	2%	18µM*	15µM*	12%
COc1ccc(CNC(=O)CSc2n[nH]c(-c3ccc(OC)cc3)n2)cc1	-3%	x	13µM*	9.2µM*	x
Cc1cccn2c(=O)c(C=O)c(N3CCN(c4ccccc4)CC3)nc12	-3%	-6%	u	0%	-6%
CC12COC3(C(=O)Nc4ccc5ccccc5c4)CC1CCC32C (configuration not stated)	2%	u	u	2%	-18%
COC(=O)/C=C1\OCc2cc(OC)c(OCc3ccccc3)cc21	x	x	21µM*	u	x
CC(=O)N(CN1C(=O)c2ccc([N+](=O)[O-])cc2C1=O)c1cccc(C(=O)O)c1	3%	-7%	11%	11%	-13%
